# High-throughput results: PubChem, several laboratories
# In the library only some 3.5% were active in any assay of this set; here they are far more common.
# ATG4B inh = ATG4B protease inhibitors, primary screen, biochemical, fluorescence, uHTS. Cysteine protease ATG4B (Homo sapiens), Q9Y4P1. ATG4B cleavage of LC3-PLA2, NBD-HPC fluorescence, 1 h. inhibition, % at 8.33 µM. actives 0.51% (n = 340,000). AID 504462, 2011; in the data active = inhibition above about 40%
# Target sequence (Q9Y4P1 whole entry, looked up): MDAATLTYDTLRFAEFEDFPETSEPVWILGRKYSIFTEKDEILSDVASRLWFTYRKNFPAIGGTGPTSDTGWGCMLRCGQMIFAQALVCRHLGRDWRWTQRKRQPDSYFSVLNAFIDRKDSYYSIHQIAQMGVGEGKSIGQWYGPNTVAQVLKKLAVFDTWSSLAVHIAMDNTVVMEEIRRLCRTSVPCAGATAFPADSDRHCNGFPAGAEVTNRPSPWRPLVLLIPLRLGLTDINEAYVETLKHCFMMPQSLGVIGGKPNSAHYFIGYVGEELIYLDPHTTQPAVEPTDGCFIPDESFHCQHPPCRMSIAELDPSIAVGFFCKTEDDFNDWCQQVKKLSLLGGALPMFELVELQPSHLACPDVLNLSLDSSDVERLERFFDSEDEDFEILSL
# SKN-1 inh = suppressors of acrylamide-induced Pgst-4::GFP reporter in worms, primary screen, SKN-1 inhibitor project, whole organism, uHTS, GFP/RFP fluorescence ratio, strain VP596; C. elegans VP596 Pgst-4::GFP/RFP ratio, 24 h; inhibition, % at 21.8 µM; actives 0.49% (n = 360,000);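 active = interference check ratio from 0.5 to 1.5 plus GFP to RFP signal ratio inhibition reaching or exceeding a fixed threshold, cut at about 30% in these data, passing the limit was not always enough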
# CHRM1 PAM = human M1 muscarinic receptor positive allosteric modulators, primary screen, CHO-K1 cells, Fluo-8 calcium fluorescence, 1536-well; Muscarinic acetylcholine receptor M1 (Homo sapiens), P11229; activation, % at 3 µM; actives 0.088% (n = 360,000); CHO-K1 hM1, ACh EC20; 0% = ACh EC20, 100% = maximal ACh; in the data active = activation above about 19%, passing the limit was not always enough
# M1 ag = human M1 muscarinic receptor agonists, primary screen, Fluo-8 calcium fluorescence, CHO-K1 cells, HTS; Muscarinic acetylcholine receptor M1 (Homo sapiens), P11229; CHO-K1 hM1, agonist mode; 0% DMSO, 100% acetylcholine EC100; activation, % at 3 µM; actives 0.33% (n = 360,000);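 active = activation above the run's mean compound activation plus 3 SD, cut at about 16% in these data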;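 also: peak over basal fluorescence ratio within a 140 s kinetic read after compound addition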
# Myeloid diff 2 = induction of myeloid progenitor differentiation, primary screen, cell-based, flow cytometry, MLPCN library; ER-HoxA9 myeloid progenitors, lysozyme-GFP differentiation; calls only at 10 µM; actives 1% (n = 360,000);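 active = normalized GFP-positive differentiation at or above the plate's own cutoff, the solvent-only control mean plus 3 SD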;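 also: cells exposed to compound for four days before flow analysis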
# CHRM1 antagonist = human M1 muscarinic receptor antagonists, primary screen, CHO-K1 cells, Fluo-8 calcium fluorescence, 1536-well; Muscarinic acetylcholine receptor M1 (Homo sapiens), P11229; CHO-K1 hM1, ACh EC80 antagonist; inhibition, % at 3 µM; actives 1.3% (n = 360,000); AID 588852, 2011;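 active = percent inhibition above its own plate's cutoff, namely the mean of that plate's compound wells plus 3 SD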;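 also: peak over basal fluorescence ratio during 140 s after agonist addition; 0% = ACh EC80 plus DMSO and 100% = DMSO alone without agonist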
# * = called active by the depositor; i = inactive; ? = inconclusive; . = not tested or not shown; + = active, no number.
SMILES,ATG4B inh,SKN-1 inh,CHRM1 PAM,M1 ag,Myeloid diff 2,CHRM1 antagonist
O=C(CC1CCCC1)N1CCN(S(=O)(=O)c2ccccc2)CC1,-3.0,0.5,3.9,-6.4,+,2.4
c1ccc(C[C@H]2CNCCN2CC2CCCCC2)cc1,-4.6,-5.7,-1.2,-2.0,i,4.2
O=C(OCCN1CCOCC1)c1ccccc1Cl,0.5,-1.8,17.2,-2.0,i,-13.4
Cc1ccc(-c2cn3nc(-c4ccccc4)c(-c4ccccc4)nc3n2)cc1,-6.4,-4.7,11.4,-1.5,+,-14.2
COc1cccc(C2SCC(=O)N2c2ccc(C)cc2)c1OC (stereo not given),3.8,9.6,-27.1,-11.5,i,58.0*
COC(=O)Nc1ccc2c(c1)N(C(=O)CCN1CCN3CCCC3C1)c1ccccc1S2 (stereo not given),-5.2,-1.9,11.1,-6.3,i,-13.6
Cc1cccc(C)c1N1C(=O)c2ccccc2NC(=O)C1C(=O)NCCc1ccccc1 (stereo not given),.,6.7,.,.,i,.
CS(=O)(=O)Nc1ccc(C(=O)Nc2ccc3ccccc3c2)cc1,-2.7,-4.4,10.4,-6.4,?,-9.5
Cc1cccc(C(=O)NCC(=O)N2CCN(c3ccccn3)CC2)c1,-9.2,7.7,12.8,-2.8,i,-9.7
CS(=O)(=O)c1ccc2nc(NC(=O)Nc3cccc(Cl)c3)sc2c1,-0.6,-1.2,-14.5,6.3,i,32.6*
COc1ccc(OC)c(S(=O)(=O)NCc2ccccn2)c1,-1.5,4.2,8.0,-3.1,i,-19.9
O=[N+]([O-])c1ccccc1S(=O)NCc1c(Cl)cccc1Cl (stereo not given),.,0.0,-10.2,-3.5,i,16.1
Cc1ccc(N2CC(NS(=O)(=O)c3cc(F)ccc3F)CC2=O)cc1C (stereo not given),-3.3,-27.4,11.0,-0.1,i,-1.9
COc1cccc(OCCOCCN(C)CCO)c1,-6.8,-14.1,5.7,-3.2,+,-6.5
Cc1cc(NC(=O)CS(=O)(=O)c2cn(Cc3cccc(F)c3)c3ccccc23)no1,3.2,-9.9,20.1,17.0*,i,-9.4
CC(=O)Nc1ccc(NC(=O)C(C)OC(=O)c2ccc(S(=O)(=O)N3CCCCC3)cc2)cc1 (stereo not given),2.8,-11.4,2.0,-6.7,i,-0.8
CN(C)c1ccc(CC(=O)N2CCCC(c3cc(C(=O)Nc4ccc(C(C)(C)C)cc4)no3)C2)cc1 (stereo not given),.,2.7,-11.0,3.2,i,28.6*
CC(C)c1ccc(CNc2ccc3c(c2)ncn3C)cc1,-5.0,27.5,-14.3,-8.9,i,34.0*
O=C1NC2CCCCC2C(=O)N1OS(=O)(=O)c1ccccc1 (stereo not given),4.1,18.4,8.2,-2.1,i,-17.4
O=C(NC(c1ccc(F)cc1)c1ccc2ccccc2n1)C1CCN(CCOc2ccc(F)cc2)CC1 (stereo not given),.,6.6,-3.3,-4.0,+,-7.3
Cc1ncc(CN2CCN(Cc3ccccc3)C(CCO)C2)s1 (stereo not given),-5.1,2.5,10.5,-2.8,+,-8.7
COc1ccc(-c2nc(CS(=O)CC(=O)NC3CCCC(C)C3C)c(C)o2)cc1OC (stereo not given),-5.9,19.4,-3.0,-2.4,+,2.8
c1ccc2c(-c3csc(-c4ccncc4)n3)c[nH]c2c1,-12.7,19.8,2.8,-3.7,i,2.2
CN(C(=O)c1ccc(NC(=O)Cc2ccc(NC(=O)C3CCCN(C(=O)C4CCCC4)C3)cc2)cc1)C1CC1 (stereo not given),-5.0,4.8,2.4,-3.8,+,1.9
